The campaign covered roughly 9,900 compounds. About 90 (0.9%) were called active. Not shown: some 2% with an inconclusive outcome. What follows is part of a selection rich in actives, with near analogues and random picks from the rest. Unmarked numbers belong to inactive results.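 How the source made its calls: active means mean normalized replicate activity at least 50 and at least half of replicates each reaching 50; inconclusive means only one of the two criteria met; inactive means neither criterion met.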

This assay is described as follows: reduction of CTGF mRNA in DLD1 cells – DLD1 colon cancer cells, RT-qPCR, single point, primary screen (AID 743449).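 Further: 0% = neutral control wells and 100% = dasatinib control wells; higher means stronger suppression of CTGF expression like dasatinib.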 As to conditions: 24 h, at 12.5 µM, hits give high values.
Consider `C[C@@H]1CN([C@@H](C)CO)C(=O)c2c(c3ccccc3n2C)-c2ccccc2CO[C@@H]1CN(C)Cc1cccc(C(F)(F)F)c1`, for which the inhibition is -39%.
The result for `CN1[C@H](C(=O)Nc2nccs2)[C@@H](CO)[C@@H]2Cn3c(ccc(-c4ccccc4F)c3=O)[C@@H]21` reads -2.79%; that for `CC(C)(C)[S@@](=O)N1Cc2cc(C(=O)NCCN3CCCC3)nc(-c3cccc(-c4ccc(C#N)cc4)c3)c2[C@H]1CCO`, -8.4%; that for `COc1ccc(S(=O)(=O)Nc2ccc3c(c2)C(=O)N([C@H](C)CO)C[C@H](C)[C@H](CN(C)S(=O)(=O)c2ccc(Cl)cc2)OCCCC[C@@H](C)O3)cc1`, -2.26%.
In the case of `C[C@H](CO)N1C[C@H](C)[C@H](CN(C)C(=O)Nc2ccc(C(F)(F)F)cc2)Oc2c(NC(=O)c3ccc(-c4nccs4)cc3)cccc2C1=O`, the inhibition was -20.1%.
In the case of `C[C@H]1CN([C@@H](C)CO)C(=O)c2c(c3ccccc3n2C)-c2ccccc2CO[C@@H]1CN(C)S(=O)(=O)c1ccc([N+](=O)[O-])cc1` it was 23.9%.
Regarding `C/C=C/c1cccc(-c2nc(C(=O)Nc3nccs3)cc3c2[C@@H](CCO)N(C(=O)NC(C)C)C3)c1`, the inhibition is 59.6% (active).
Turning to `COc1ccc2c3c(n(C)c2c1)[C@@H](CO)N(S(C)(=O)=O)CC31CCN(Cc2nccs2)CC1`, the inhibition was 14%.
Regarding `C[C@H](CO)N1C[C@H](C)[C@H](CN(C)Cc2ccccc2C(F)(F)F)OCc2ccccc2-c2ccccc2C1=O`, the inhibition was 26.5%.
Consider `COc1ccc(CN(C)C[C@@H]2OCCCC[C@@H](C)Oc3ccc(NC(=O)C4CCCCC4)cc3C(=O)N([C@H](C)CO)C[C@@H]2C)cc1`, for which the inhibition was -11.6%.
Turning to `CCCNC(=O)N1C[C@@H]2[C@H](c3ccccc31)[C@@H](CO)N2Cc1cccc(OC)c1`, the inhibition was -37.6%.
In the case of `COc1ccccc1-c1ccc2c(c1)[C@H]1[C@H](CCN1S(=O)(=O)c1ccc(C)cc1)[C@@H](CO)N2`, the inhibition is 17.3%.
In the case of `N#C[C@@H]1[C@H](c2ccc(-c3cccc(F)c3)cc2)[C@@H](CO)N1C(=O)CN1CCOCC1` it was 0.153%; in that of `CNC[C@H]1Oc2c(NC(=O)Nc3cccc4ccccc34)cccc2C(=O)N([C@H](C)CO)C[C@@H]1C`, 50.9% (active).
Turning to `CC(C)(C)[S@](=O)N1Cc2cc(C(=O)NCCN3CCCC3)nc(-c3cccc(-c4ccc(C#N)cc4)c3)c2[C@@H]1CCO`, the inhibition is 29.4%.
The result for `COc1ccc(-c2ccc([C@H]3[C@H](CO)N4C(=O)CN(C(=O)C5CC5)C[C@@H]34)cc2)cc1` reads 4.63%.
The result for `C[C@H](CO)N1C[C@H](C)[C@H](CN(C)C(=O)Nc2cccc(C(F)(F)F)c2)OCc2ccccc2-c2ccccc2C1=O` reads 11.9%; that for `COCC#Cc1ccc([C@@H]2[C@@H](CO)N3CCCCN(C(=O)NC4CCCC4)C[C@@H]23)cc1`, -25.3%.
In the case of `O=C(C[C@@H]1CC[C@H]2[C@@H](COC[C@H](O)CN2C(=O)Nc2ccc(Cl)cc2)O1)NCC1CCCCC1`, the inhibition was 4.31%.
On to `O=C(CC1CC1)N1CC(=O)N2[C@@H](CO)[C@H](c3ccc(/C=C/c4ccccc4)cc3)[C@@H]2C1`, for which the inhibition was 52.4% (active).
Consider `C[C@@H]1CN([C@H](C)CO)C(=O)c2ccccc2-c2ccccc2CO[C@@H]1CN(C)C(=O)Nc1ccc(-c2ccccc2)cc1`, for which the inhibition was 39.6%.
The result for `C[C@@H]1CN([C@@H](C)CO)C(=O)c2cc(NC(=O)Nc3cccc4ccccc34)ccc2O[C@@H](C)CCCCO[C@@H]1CN(C)Cc1ccc(C(F)(F)F)cc1` reads -20.9%.
As to `CO[C@H](CN(C)S(=O)(=O)c1ccc(C)cc1)[C@H](C)CN([C@H](C)CO)S(=O)(=O)c1cccc(Cl)c1`, the inhibition is 16.6%.
As to `CO[C@H]1CC[C@@H]2CCOc3ccc(C#N)cc3C(=O)N(C)C[C@@H](c3ccccc3)CC(=O)N(C)C[C@@H]1O2`, the inhibition is -39.9%.
With `O=C(CC1CC1)N1CC(=O)N2[C@H](CO)[C@@H](c3ccc(C#Cc4cccc(F)c4)cc3)[C@H]2C1`, the inhibition was 50.5% (active).
As for `O=C1CCCCn2nncc2COC[C@H](Cc2ccccc2)N1`, the inhibition is -21.7%.
The result for `Cc1ccc(S(=O)(=O)Nc2ccc3c(c2)CC(=O)N([C@H](C)CO)C[C@@H](C)[C@@H](CN(C)S(=O)(=O)c2ccccc2)O3)cc1` reads 57.6% (active); that for `COc1ccc(C#Cc2ccc3c(c2)[C@H]2[C@H](CCN2S(=O)(=O)c2ccccc2C)[C@@H](CO)N3C)cc1`, -15.4%; that for `O=S(=O)(c1ccccc1)N1CCCCN2[C@H](C1)[C@@H](c1ccc(C#CC3CCCC3)cc1)[C@@H]2CO`, 50.5% (active).
Regarding `O=C(C[C@H]1CC[C@H]2[C@@H](COC[C@@H](O)CN2C(=O)c2cccnc2)O1)NCC1CC1`, the inhibition was 6.53%.
In the case of `CC(C)(C)[S@@](=O)N1Cc2cc(C(=O)NCc3ccccn3)nc(-c3cccc(-c4ccccc4F)c3)c2[C@H]1CCO`, the inhibition is -29.9%.
The result for `O=C(C[C@H]1CC[C@H]2[C@@H](COC[C@@H](O)CN2C(=O)c2ccc(F)cc2)O1)N1CCCCC1` reads -4.99%; that for `CO[C@H]1CC[C@H]2CCOc3c(C#N)cccc3C(=O)N(C)C[C@@H](OC)[C@@H](C)C(=O)N(C)C[C@H]1O2`, -18.4%; that for `COc1ccccc1C(=O)Nc1ccc2c(c1)C(=O)N(C)C[C@H](OC)[C@H](C)CN(C(C)=O)[C@H](C)CO2`, -22.7%.
For `O=C(Nc1ccc(F)cc1)N1CC(=O)N2[C@H](CO)[C@@H](c3ccc(C#Cc4cccnc4)cc3)[C@@H]2C1`, the inhibition is -8.94%.
In the case of `COc1ccccc1S(=O)(=O)N1CC[C@@H]2[C@H]1c1cc(-c3cccc(C#N)c3)ccc1N(C)[C@H]2CO`, the inhibition is 62.1% (active).
As to `CO[C@H](CN(C)Cc1ccc2c(c1)OCO2)[C@@H](C)CN(C(=O)Nc1ccc(F)cc1)[C@H](C)CO`, the inhibition is -17.7%.
`CNC[C@@H]1OCCCC[C@H](C)Oc2ccc(NS(=O)(=O)c3ccc(F)cc3)cc2C(=O)N([C@@H](C)CO)C[C@H]1C`: the inhibition was -4.63%.
The result for `C[C@@H]1CN([C@@H](C)CO)C(=O)c2cc(NC(=O)Cc3ccccc3)ccc2O[C@@H](C)CCCCO[C@H]1CN(C)Cc1ccncc1` reads 2.97%; that for `O=S(=O)(c1ccccc1)N1CCCCN2[C@@H](CO)[C@H](c3ccc(C#CC4CCCC4)cc3)[C@@H]2C1`, 1.07%; that for `CCNC(=O)c1cc2c(c(-c3cccc(-c4ccccc4F)c3)n1)[C@@H](CCO)N(C(=O)CC1CC1)C2`, 59.3% (active).
As for `COc1ccccc1S(=O)(=O)N1CC[C@@H]2[C@@H](CO)N(C)c3ccc(-c4cccc(C#N)c4)cc3[C@@H]21`, the inhibition was 32%.
For `Cc1ccccc1-c1ccc([C@H]2[C@@H](CO)N3CCCCN(S(=O)(=O)Cc4ccccc4)C[C@@H]23)cc1`, the inhibition is 66% (active).
On to `CO[C@H](CN(C)S(=O)(=O)c1ccc(C)cc1)[C@@H](C)CN([C@H](C)CO)S(=O)(=O)c1cccc(Cl)c1`, for which the inhibition was 32.6%.
In the case of `COCC(=O)N1CC[C@@H]2[C@H]1c1cc(C#Cc3ccc(F)cc3)ccc1N[C@@H]2CO`, the inhibition was 22.4%.
Turning to `Cc1ccc(S(=O)(=O)Nc2ccc3c(c2)C(=O)N([C@H](C)CO)C[C@@H](C)[C@H](CN(C)S(=O)(=O)c2cccs2)OCCCC[C@@H](C)O3)cc1`, the inhibition is 57.5% (active).
For the compound `C[C@@H]1CN([C@@H](C)CO)C(=O)c2cccc(NC(=O)c3nc4ccccc4s3)c2O[C@H]1CN(C)C(=O)Nc1ccc2c(c1)OCO2`, the inhibition was 52.6% (active).
`C[C@@H]1CN([C@H](C)CO)C(=O)c2ccccc2-c2ccccc2CO[C@@H]1CN(C)Cc1cccnc1`: the inhibition was -8.82%.
`Cc1noc(C)c1NC(=O)N(C)C[C@@H]1OCc2ccccc2-c2c(n(C)c3ccccc23)C(=O)N([C@H](C)CO)C[C@@H]1C`: the inhibition was -14.8%.
Turning to `O=C(C[C@H]1C[C@@H]2c3cc(NC(=O)C4CCC4)ccc3O[C@@H]2[C@H](CO)O1)NC1CCCC1`, the inhibition was -3.69%.
`O=C(Nc1ccc(F)cc1)N1CC(=O)N2[C@H](C1)[C@@H](c1ccc(-c3cccc(F)c3)cc1)[C@@H]2CO`: the inhibition was -72.3%.
Consider `C[C@H]1CN([C@@H](C)CO)C(=O)c2cccc(NC(=O)c3ccc(-c4nccs4)cc3)c2O[C@@H]1CN(C)C(=O)Nc1ccc(C(F)(F)F)cc1`, for which the inhibition was 72.5% (active).
In the case of `O=C(NC[C@H]1N[C@H](CO)[C@@H]1c1ccc(-c2cncnc2)cc1)C1CCCCC1` it was -7.65%; in that of `CC(=O)N1CCCCN2[C@@H](CO)[C@@H](c3ccc(-c4ccccc4)cc3)[C@@H]2C1`, -12.5%.
On to `C[C@@H]1CN([C@@H](C)CO)C(=O)c2ccccc2-c2ccccc2CO[C@@H]1CN(C)Cc1cccc2c1OCCCO2`, for which the inhibition was 14.7%.
In the case of `COc1ccc2c3c(n(C)c2c1)[C@@H](CO)N(C(=O)Nc1ccc(F)cc1)CC31CCN(C(=O)c2ccc3c(c2)OCO3)CC1` it was 8.8%; in that of `C/C=C/c1ccc([C@@H]2[C@@H](C#N)N(c3nc(CC)cs3)[C@@H]2CO)cc1`, 44.5%.
Regarding `C[C@@H]1CN([C@@H](C)CO)C(=O)c2c(c3ccccc3n2C)-c2ccccc2CO[C@H]1CN(C)S(=O)(=O)c1ccc([N+](=O)[O-])cc1`, the inhibition is 7.85%.
`O=C([C@@H]1[C@@H](CO)[C@@H]2Cn3c(ccc(-c4ccc(F)cc4)c3=O)[C@@H]2N1Cc1cocn1)N1CCCCC1`: the inhibition is -1.91%.
In the case of `C[C@@H]1CN([C@H](C)CO)C(=O)c2ccccc2-c2ccccc2CO[C@H]1CN(C)C(=O)[C@@H]1CCCN1C` it was 3.47%.

The values are drawn from PubChem BioAssay AID743449 (Broad Institute, 2014).
